Data as given in PubChem BioAssay.
Calls of active or inactive are those of the source.

Assay: optical density shifts of acrAB sulA E. coli – strain DRC41, OD650, 48 h, E. coli filamentation inducer project, primary screen (AID 1152);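 further: E. coli MC1000 strain DRC41 lacking acrAB efflux pump and sulA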
Conditions: higher = more signal, called active from +8 up or from −8 down

z-score, inactive:
C=C(CCCC)/C(=C/C[C@@H](OC(=O)c1ccncc1)c1cccc(OCCO)c1)c1cnc2ccccc2c1 0.0513
CC(=O)n1cc(C(O)C2C=CC3C(=O)N(c4ccccc4)C(=O)C3N2Nc2ccccc2)c2ccccc21 (stereo not given) -1.45
C=CCN1C(=O)[C@]2(CC=C)N=C(c3ccc(OCCCO)cc3)O[C@@H]2c2ccccc21 0.987
CCOC(=O)C[C@H]1[C@H](OC(=O)Cc2ccc3c(c2)OCO3)[C@@H](NC(=O)C2CCCCC2)c2cc(OCCCO)ccc2N1C(=O)c1ccc2ccccc2n1 0.699
O=C1O[C@@H](c2ccccc2)[C@@H](c2ccccc2)N2[C@@H](c3ccccc3OCCO)[C@]3(C(=O)Nc4ccc(C#CC5=CCCCC5)cc43)[C@@H](C(=O)NC[C@H](O)c3ccccc3)[C@H]12 2
O=C1OCC=C[C@H]2OC34C=CCN(Cn5nnc6ccccc65)C(=O)[C@H]3N(CCCCCCO)C(=O)[C@@H]4[C@@H]12 (stereo not given in full) -0.169
COCCCNC(=O)[C@]1(Cc2ccccc2N=[N+]=[N-])N=C(c2ccc(OCCCO)cc2)O[C@@H]1c1ccccc1N=[N+]=[N-] -0.279
CC(C)c1ccc(NN2C(C(O)c3ccco3)C=CC3C(=O)N(c4ccccc4)C(=O)C32)cc1 (stereo not given) -0.302
Cc1ccc(S[C@]2(C(=O)NCC(C)C)CC(=O)N(Cc3ccccc3Cl)[C@@H]2c2ccc(CO)cc2I)cc1 -0.455
C=CCC(OC(C)=O)[C@@H]1[C@@H](N(Cc2ccc(-c3ccccc3)cc2)C(=O)c2cccc3ccccc23)c2cc(OCCCO)ccc2N1C(=O)Cc1ccc2ccccc2c1 (stereo not given in full) -0.316
CC=CC(O)C1C=CC2C(=O)N(C)C(=O)C2N1Nc1ccc([N+](=O)[O-])cc1[N+](=O)[O-] (stereo not given) -1.33
CC(C)(C)OC(=O)CC[C@]1(C(=O)NCCN2CCOCC2)N=C(c2ccc(OCCCO)cc2)O[C@H]1c1ccccc1 0.167
CCCCC(=C=CC[C@@H](O)c1ccc(OCCO)cc1)C[C@@H](O)COCc1ccccc1 1.98
COC(=O)[C@H](Cc1ccccc1)N1CC(/C=C/C2CC2)=C[C@@H]1[C@@H](O)Cc1ccccc1 0.974
COCCOC(=O)N1C(=O)[C@@]2(c3cc(C#CCC(C(=O)OC)C(=O)OC)ccc31)[C@H](c1ccc(OCCO)cc1)N1[C@H](c3ccccc3)[C@H](c3ccccc3)OC(=O)[C@H]1[C@@H]2C(=O)N1CCN(c2ncccn2)CC1 1.89
CN(C)C(=O)[C@]1(CCC(=O)OC(C)(C)C)N=C(c2ccc(OCCCO)cc2)O[C@@H]1c1ccccc1 0.94
COCCOC(=O)N1C(=O)[C@@]2(c3cc(C#CC4(O)CCCCCC4)ccc31)[C@H](C(N)=O)[C@H]1C(=O)O[C@H](c3ccccc3)[C@H](c3ccccc3)N1[C@@H]2c1ccccc1OCCO 0.127
CC(CO)N1C(=O)[C@@H]2C3C(=O)OCCC/C=C\[C@H]3OC23C=CCN(Cn2nnc4ccccc42)C(=O)[C@@H]13 (stereo not given in full) 0.822
COC(=O)[C@@]1(Cc2ccc(OC)cc2)[C@H]2c3cc(C(=O)N(C)C)n(CCc4c[nH]c5ccc(O)cc45)c3C[C@H]2CN1C(=O)c1ccccc1 -1.58
O=c1cccc(-c2cccc(Cl)c2)o1 0.457
O=C1O[C@H](c2ccccc2)[C@H](c2ccccc2)N2[C@H]1[C@@H](C(=O)O)[C@]1(C(=O)Nc3ccccc31)[C@H]2c1ccc(O)cc1 -0.611
COCCOC(=O)N1C(=O)[C@@]2(c3ccccc31)[C@H](C(=O)N1CCN(c3ncccn3)CC1)[C@H]1C(=O)O[C@H](c3ccccc3)[C@H](c3ccccc3)N1[C@@H]2c1ccc(OCCO)cc1 1.18
CCOC(=O)C1=C[C@@H](c2ccccc2)N(S(=O)(=O)c2ccc(C)cc2)[C@H]1c1cccc(Cl)c1 -1.29
O=C1c2ccccc2[C@](Cc2ccccc2I)(C(=O)NCCN2CCOCC2)[C@H](c2ccc(CO)cc2)N1Cc1ccccc1 -0.381
O=C(O)[C@H]1C[C@H]2C(=O)N3CCC[C@H]3C(=O)N2[C@H]1c1cccc(OCCO)c1 0.71
